Shiga toxin inh = inhibitors of Shiga toxin in Vero cells; hit rate 9.2% among 290,000; Vero cells, Shiga toxin protein synthesis inhibition reporter; inhibition, % at 38.7 µM; in the data active means inhibition mostly above about 28%, no sharp cut-off; inactive means mostly below about 43%; further: 0% is about no effect
Vaccinia mCherry = vaccinia inhibition (mCherry reporter); Vaccinia virus mCherry reporter infection, fluorescence; Potency, µM (doses to about 36.5 µM), without a hit: at the top dose activity change, negative = inhibition, actives largely listed as inhibitors; hit rate 0.63% among 310,000; AID 720579; calls by dose curve; tested in A549 cells; further: potency means the concentration at half of the fitted maximal effect; on the % scale 0 is the no-effect control and ±100 the full control effect; nearly all actives have a fitted effect of over 35% in size
Cycloheximide cs = affects cycloheximide protein synthesis inhibition readout, counter-screen | cell reporter, cycloheximide protein synthesis inhibition counterscreen | max response, % | hit rate 12% among 300,000; in the data active means max response mostly above about 13%, no sharp cut-off; inactive means mostly below about 14%; further: read at 38.3 µM for the half of the compounds with a filed dose; 0% is about no effect
VACV Venus inh = inhibitors of vaccinia virus (Venus reporter) | hit rate 0.46% among 330,000 | Vaccinia virus Venus reporter expression, fluorescence | Potency, µM (doses to about 36.5 µM), for the others: top-dose activity change, negative = inhibition, hits mostly inhibitors; calls by dose curve; tested in A549 cells; further: potency means the concentration at half of the fitted maximal effect; on the % scale 0 is the no-effect control and ±100 the full control effect; nearly all actives have a fitted effect of over 30% in size
MARV entry inh = Marburg virus entry inhibition; Marburg virus pseudotyped entry inhibition, cell reporter; Potency, µM (series often up to 37.8 µM), for inactives: at the top dose activity change, negative = inhibition, most hits filed as inhibitors; AID 540276; hit rate 1.8% among 300,000; calls by dose curve; tested in HEK293 cells; further: potency means the concentration at half of the fitted maximal effect; on the % scale 0 is the no-effect control and ±100 the full control effect
Lassa entry inh = blocks Lassa virus binding to or entry into cells; Lassa virus pseudotype entry inhibition, cell reporter; Potency, µM (titrated, usually from 37.9 µM), without a hit: top-dose activity change, negative = inhibition, most hits filed as inhibitors; hit rate 1.2% among 300,000; AID 540256; calls by dose curve; tested in HEK293 cells; further: potency means the concentration at half of the fitted maximal effect; on the % scale 0 is the no-effect control and ±100 the full control effect; nearly all actives have a fitted effect of over 50% in size
Active calls of the source: *; i = inactive; ? = inconclusive; . = no result shown; [ ] = another dose, or the depositor's remark. The full list was thinned out, with hits kept by preference.

SMILES	Shiga toxin inh	Vaccinia mCherry	Cycloheximide cs	VACV Venus inh	MARV entry inh	Lassa entry inh
O=C(NC1CCCC1)c1cn(C2CCN(Cc3cccc4cccnc34)CC2)nn1	.	-2%	.	-2%	.	.
Cc1cccc(Nc2ncnc3onc(-c4cccc(Cl)c4)c23)c1C	12	-3%	8.2*	-12%	.	.
CNCC[C@H](Oc1ccccc1OC)c1ccccc1	.	.	.	.	18µM*	.
COc1cccc(OC)c1C(=O)NC(C)C12CC3CC(CC(C3)C1)C2 (stereo unspecified)	-9	-17%	0	-9%	-1%[46.1 µM]	6%
O=C1CCC2=C(O1)C(O)=C(O)CC2	.	.	.	.	8%	.
Cc1ccc(C(=O)N2CCOCC2)cc1Cl	16	-15%	-3	-12%	-4%[46.1 µM]	2%
O=C(CNC(=O)c1cccs1)OCc1ccc(Br)cc1	15	i	-1	-3%	19%[46.1 µM]	13%[46.1 µM]
CCOC(=O)[C@H](Cc1ccc(O)cc1)NC(=O)c1ccccc1	15	.	-3	.	.	.
Cc1cc(C)cc(OCCOc2cccc(C=C3C(=O)NC(=O)NC3=O)c2)c1	55*	.	18*	.	.	.
O=C(CSc1nc2[nH]ncc2c(=O)[nH]1)c1ccc(Cl)cc1	16	.	6	.	.	.
O=C(CSc1nc2ccccc2o1)c1cc2ccccc2oc1=O	89*	.	25*	-4%	?	4%
NC(=O)NN=C1C2CCCC1C(c1ccccc1)NC2c1ccccc1 (stereo unspecified)	-2	-27%	2	-29%	2%	?
C/[N+]([O-])=C\C1C(=O)CCCC1=O	-22	-5%	7	-5%	3%[46.1 µM]	?
Cc1nn(Cc2ccc(C(=O)N3CCN(C(=O)c4ccco4)CC3)o2)c(C)c1[N+](=O)[O-]	-24	-3%	-1	-16%	27%	17%
CCn1ncc(-c2csc(N)n2)c1C	31	-12%	26*	-6%	23%[46.1 µM]	-8%
CCOC(=O)CCn1nc(C)c2c(C)n(-c3ccccc3)nc2c1=O	.	-6%	.	-5%	-4%[46.1 µM]	9%[46.1 µM]
Cc1cc(Cl)nc(-c2ccccc2)n1	-17	.	1	.	.	.
COc1ccc([C@]23Cc4ccccc4C(O2)C2=C(CCCC2=O)O3)cc1	i	.	1	.	.	.
O=C(CN1CCCC1)Nc1ccc(OC(F)(F)F)cc1	.	-12%	20*	-19%	9%	-7%
NS(=O)(=O)c1ccc(NC(=O)CSc2ccccc2)cc1	41	i	20*	-7%	.	.
CCc1noc(C)c1C(=O)Nc1nc2c(C)cc(C)cc2s1	.	-5%	.	-14%	?	9%
COc1ccc(C)cc1NC(=O)C1CCN(S(=O)(=O)Cc2ccccc2)CC1	.	-8%	.	-4%	1%[46.1 µM]	-7%[46.1 µM]
Cc1cccc(NC(=O)c2ccc(S(=O)(=O)N(C)C)cc2)n1	78*	.	37*	-7%	5%[46.1 µM]	?
O=C(NNC(=O)c1cccc2ccccc12)c1ccco1	-13	.	3	.	0%	-3%
Cn1ccsc1=NC(=O)c1ccc(OC(F)(F)F)cc1	83*	-12%	36*	-10%	?	-3%[46.1 µM]
SMILES	Shiga toxin inh	Vaccinia mCherry	Cycloheximide cs	VACV Venus inh	MARV entry inh	Lassa entry inh
COC(=O)c1ccc(C(=O)Nc2ccc(C(C)C)cc2N)cc1	70*	1%	32*	-8%	6%[14.2 µM]	-25%
Cc1ccnc(SCC(=O)Nc2sccc2C#N)n1	17	.	12*	.	.	.
COc1ccc2nc(-c3ccc(N)cc3)[nH]c2c1	10	-13%	13	-13%	?	?
N/C(=N\OS(=O)(=O)c1ccc(Cl)cc1)c1ccccn1	56*	-14%	17*	-13%	?	-20%
Cn1c(=O)c(/C=C/c2ccc(F)cc2)nc2ccccc21	75*	-15%	36*	-6%	7%	-12%
O=C(Nc1ccccc1)c1cnc2n(c1=O)CCS2	47	15%	15	-3%	1%	-1%
CC(=O)c1ccc(N2CCN(C(=O)c3cc(-c4ccc5c(c4)OCO5)nc4ccccc34)CC2)cc1	36*	.	20*	-5%	?	-10%
COc1ccc(CCC(=O)Nc2ccc(C)c(S(=O)(=O)N(C)C)c2)cc1OC	-6	-7%	-2	-15%	11µM*	-1%
COc1ccc(OC)c(-c2ccnc(-n3ncc(C(=O)N4CCN(CCO)CC4)c3C3CC3)n2)c1	.	-11%	.	-4%	.	.
N#CC1=C2SCN(C3CCCCC3)CN2C(=O)CC1c1c(F)cccc1Cl (stereo unspecified)	.	-17%	.	-11%	5%[46.1 µM]	20%[46.1 µM]
CC(=O)Nc1ccc(S(=O)(=O)N(C#N)c2nc(N(C)C)nc(N(C)C)n2)cc1	.	-7%	2	-6%	?	4%
Cn1cccc1/C=N/NC(N)=S	-10	-24%	-2	?	-5%[46.1 µM]	-2%[46.1 µM]
COc1ccccc1NC(=O)CN(Cc1ccco1)C(=O)c1cc2ccccc2o1	16	.	-2	.	.	.
COc1ccc(CN=C2Nc3ccccc3CS2)cc1	60	.	30*	.	?	?
Nc1ccccc1NC1=CC(=O)CC(c2ccccc2)C1 (stereo unspecified)	45	.	22*	.	.	.
Cc1csc2nc(COC(=O)c3ccc(NC(=O)c4ccccc4Br)cc3)cc(=O)n12	.	-14%	.	-8%	.	?
Cc1cc2nccc(C)c2cc1C	.	-7%	.	-14%	.	.
NC(=O)C1CC(=O)N(c2ccc(OCc3ccc(Cl)cc3)cc2)C1 (stereo unspecified)	79*	.	50*	.	.	.
COc1ccc(CNC(=O)c2cc(COc3c(F)cccc3F)on2)cc1OC	5	?	0	-27%	.	.
COC(=O)[C@@H]1CCCN1Cc1ccc2c(c1)CN(Cc1cccn1-c1ccc(Cl)cn1)CCO2	.	5%	.	1%	.	.
O=C(CCCOc1ccccc1)N1CCCc2ccccc21	132*	i	49*	-10%	7%	6%
CC(=O)c1c(C)[nH]c(C(=O)OCC(=O)Nc2ccc(Cl)c(S(=O)(=O)N(C)C)c2)c1C	14	.	3	.	.	.
Oc1c(/C=N/c2ncn[nH]2)ccc2ccccc12	66*	.	27*	.	-23%	-5%
Cc1cc(O)c(/C=N/Nc2ccccc2)c(=O)o1	0	.	20*	-15%	-2%	?
CCCc1ccc2oc(C(=O)N3CCC(COC)C3)c(C)c2c1 (stereo unspecified)	.	-12%	33*	-4%	1%	?
O=C(Nc1ccccc1)c1cnc[nH]1	67*	-3%	30*	-2%	5%	-24%
O=[N+]([O-])c1ccc(Sc2n[nH]c(-c3ccccc3)n2)nc1	44	?	41*	?	30%[46.1 µM]	-1%
CN(C)C(=O)N1CCN(c2nc(-c3ccccc3)cs2)CC1	52*	.	35*	.	.	.

Compound activity from PubChem BioAssay.
